APOBEC3A inh: inhibitors of human APOBEC3A DNA deaminase. recombinant A3A, FAM/TAMRA ssDNA deamination fluorescence. inhibition, % at 20 µM. 330,000 compounds, 0.41% hits. AID 493011;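 active means at least 40% inhibition at 20 µM here, with at most 30% in a related deaminase screen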;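 further: plate controls were A3A with DMSO for no effect and wells lacking A3A enzyme for full effect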
Target sequence (P31941 whole entry, looked up): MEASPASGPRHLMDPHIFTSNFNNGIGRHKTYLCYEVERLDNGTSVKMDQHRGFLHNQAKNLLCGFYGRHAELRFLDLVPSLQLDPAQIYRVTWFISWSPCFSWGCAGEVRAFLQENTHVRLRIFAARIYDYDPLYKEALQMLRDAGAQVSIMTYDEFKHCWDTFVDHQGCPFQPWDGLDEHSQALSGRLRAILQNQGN
PHOSPHO1 block: inhibitors of human PHOSPHO1 phosphatase; recombinant PHOSPHO1, absorbance phosphatase assay; 290,000 compounds, 1.1% hits; Q8TCT1; inhibition, % at 13.3 µM; in the data active means inhibition above about 60%
Target sequence (Q8TCT1 whole entry, looked up): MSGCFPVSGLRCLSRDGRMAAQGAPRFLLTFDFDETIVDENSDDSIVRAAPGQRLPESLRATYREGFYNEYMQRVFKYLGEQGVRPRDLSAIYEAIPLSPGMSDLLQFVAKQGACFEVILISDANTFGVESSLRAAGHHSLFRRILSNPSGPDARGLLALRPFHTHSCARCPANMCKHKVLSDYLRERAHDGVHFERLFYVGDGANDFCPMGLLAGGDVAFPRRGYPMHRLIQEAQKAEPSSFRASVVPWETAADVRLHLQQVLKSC
ALR H2O2 inh: blocks human ALR sulfhydryl oxidase activity | purified ALR, DTT oxidation, H2O2 HRP-luminol luminescence | inhibition, % (concentration not given with the values) | 290,000 compounds, 3.8% hits | AID 485317;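 active means mean replicate inhibition above about 79%, with every replicate also reaching it, limit read from the data; inconclusive means only one of the two criteria met; inactive means mean below limit and not every replicate reaching it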
Target sequence (P55789 whole entry, looked up): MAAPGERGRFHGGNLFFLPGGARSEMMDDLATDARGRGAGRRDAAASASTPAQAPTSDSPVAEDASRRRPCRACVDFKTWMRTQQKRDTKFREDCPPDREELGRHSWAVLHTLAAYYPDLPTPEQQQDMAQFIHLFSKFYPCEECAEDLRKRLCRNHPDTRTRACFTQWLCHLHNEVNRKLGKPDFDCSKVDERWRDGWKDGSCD
rCAG RNA binder: r(CAG) repeat RNA binding; AID 651821; TO-PRO-1 dye displacement fluorescence; 370,000 compounds, 1.3% hits; inhibition, % at 3 µM;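 active means inhibition above the plate cutoff, the mean of all test compounds on that plate plus 3 SD, cut at about 35% in these data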;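 further: 0% = DMSO alone and 100% = 100 µM mitoxantrone as full dye displacement; higher means more dye released from RNA so lower well fluorescence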
aDG glyco up: increases alpha dystroglycan glycosylation | Pro5-aDG cells, alpha-DG glycosylation AlphaScreen (IIH6); 0% Pro5, 100% B10-LARGE cell signal | activation, % at 10 µM | 360,000 compounds, 0.22% hits | AID 624168;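 active means activation of at least 8% versus controls, or a plate z-score of at least 8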;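 further: Pro5 are CHO cells carrying HIG-tagged alpha-DG that lacks glycosylation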
A3G deaminase: APOBEC3G (human) deaminase inhibition; Q9HC16; recombinant A3G, ssDNA deamination FAM/TAMRA fluorescence; inhibition, % at 20 µM; 330,000 compounds, 0.28% hits; AID 493012;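 active means inhibition of at least 40% at 20 µM, with no more than 30% in the related APOBEC3A deaminase screen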;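 further: plate controls were DMSO wells with A3G for no effect and wells lacking A3G enzyme for full effect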
* hit, by the source's call. A selection: hits, their analogues and other compounds. The true share with any hit is near 5.4%.

What do the screens show for `COC(=O)c1cc(-c2ccc(C(C)(C)C)cc2)c(=O)n2c1CCC2`?
rCAG RNA binder: -0.7

Results for c1ccc(-c2noc(CSc3nc4ccccc4o3)n2)cc1 ?
APOBEC3A inh: -0.3; PHOSPHO1 block: 20.7; ALR H2O2 inh: 86.3*; rCAG RNA binder: -3.7; aDG glyco up: 0.2; A3G deaminase: -1.9

What do the screens show for `Cc1ccc(NC(=O)CSCC(=O)Nc2cc(S(=O)(=O)N3CCOCC3)ccc2OC(C)C)cc1`?
rCAG RNA binder: 2.0; aDG glyco up: -0.2

Results for COc1ccc2cc(S(=O)(=O)n3cnc(C)c3)ccc2c1 ?
APOBEC3A inh: -1.9; PHOSPHO1 block: 27.9; ALR H2O2 inh: 98.4*; rCAG RNA binder: 0.1; aDG glyco up: -0.6; A3G deaminase: -4.7

How did Cc1[nH]c2ccccc2c1/C=N/NC(=O)CNC(=O)Cc1ccccc1 do in these assays?
APOBEC3A inh: -1.3; PHOSPHO1 block: 27.6; ALR H2O2 inh: 31.9; rCAG RNA binder: 3.3; aDG glyco up: -0.1; A3G deaminase: 9.6

How did Cc1cc(C(=O)NC2CC(C)(C)Cc3c2cnn3-c2cccc(F)c2)nn1C (centres undefined) do in these assays?
APOBEC3A inh: 0.9; PHOSPHO1 block: 32.2; ALR H2O2 inh: 3.0; rCAG RNA binder: -11.8; aDG glyco up: 0.1; A3G deaminase: -7.8

How did c1ccc(-c2nc3c([nH]2)CCc2nonc2-3)cc1 do in these assays?
APOBEC3A inh: -5.3; PHOSPHO1 block: -7.5; ALR H2O2 inh: -3.8; rCAG RNA binder: 1.0; aDG glyco up: -0.4; A3G deaminase: -7.5

What do the screens show for `S=C(NCCc1ccccc1)Nc1ccc(Nc2ccccc2)cc1`?
APOBEC3A inh: -4.3; PHOSPHO1 block: 14.0; ALR H2O2 inh: 97.9*; rCAG RNA binder: 1.3; aDG glyco up: 2.1; A3G deaminase: -3.5

What do the screens show for `Cc1ccccc1C(=O)NNC(=S)Nc1cccc(C(F)(F)F)c1`?
APOBEC3A inh: -5.7; PHOSPHO1 block: -2.2; rCAG RNA binder: 16.7; aDG glyco up: -0.2; A3G deaminase: -7.7

How did Cc1c(NC(=O)C2CCCN(S(=O)(=O)c3c(C(C)C)cc(C(C)C)cc3C(C)C)C2)c(=O)n(-c2ccccc2)n1C (centres undefined) do in these assays?
rCAG RNA binder: 7.4

What do the screens show for `COc1ccc(NS(=O)(=O)c2cccc(C(=O)N/N=C(\C)c3ccc(-n4ccnc4)cc3)c2)cc1`?
APOBEC3A inh: -0.4; PHOSPHO1 block: 27.6; ALR H2O2 inh: 7.3; rCAG RNA binder: 5.0; aDG glyco up: -0.2; A3G deaminase: -2.7

Results for COC(=O)c1c(NC(=O)/C=C/C(=O)O)sc(C)c1-c1ccc(C)cc1 ?
APOBEC3A inh: -0.4; PHOSPHO1 block: 48.4; ALR H2O2 inh: 98.0*; rCAG RNA binder: 21.4; aDG glyco up: 0.1; A3G deaminase: -7.1

How did CCCN1CCCCC(NC(=O)c2c(F)cccc2F)C1=O (centres undefined) do in these assays?
rCAG RNA binder: 1.4

What do the screens show for `CCOc1cc(/C=C2/NC(=O)NC2=O)cc(Br)c1OCc1ccc(C(=O)O)cc1`?
APOBEC3A inh: 36.9; PHOSPHO1 block: 85.7*; ALR H2O2 inh: 1.3; rCAG RNA binder: 18.4; aDG glyco up: -0.3; A3G deaminase: -0.6

How did COC(=O)C1=C(C)N(Cc2cccc(C(F)(F)F)c2)C(=NCc2ccc3c(c2)OCO3)NC1c1ccc(F)cc1 (centres undefined) do in these assays?
rCAG RNA binder: 11.9

How did CC(C)(C)C1CCN2CCCC(c3ccccc3)(C1)C2=O (centres undefined) do in these assays?
rCAG RNA binder: -1.2; aDG glyco up: 0.0

Results for Cc1nnc(C)n1N=Cc1ccc(O)cc1O ?
rCAG RNA binder: 0.8

What do the screens show for `COc1ccccc1C(=O)N1CCN(C(=O)[C@@H](Cc2ccccc2)NC(=O)[C@H]2O[C@@H](n3ccc(N)nc3=O)[C@H](O)[C@@H]2O)CC1`?
rCAG RNA binder: 2.3

Results for CCn1c(SCC(=O)NC(=O)Nc2ccc3c(c2)OCCO3)nnc1-c1cccs1 ?
APOBEC3A inh: -2.1; PHOSPHO1 block: 65.3*; rCAG RNA binder: -2.0; aDG glyco up: -0.1; A3G deaminase: -14.4

What do the screens show for `C=CCn1c(SCC(=O)c2ccc(OC)cc2)nnc1-c1ccc2c(c1)OCO2`?
APOBEC3A inh: 0.6; PHOSPHO1 block: 1.4; ALR H2O2 inh: 97.9*; rCAG RNA binder: 2.1; aDG glyco up: 0.0; A3G deaminase: -9.1

What do the screens show for `OCc1csc(=Nc2ccccc2)n1-c1ccccc1`?
APOBEC3A inh: -0.8; PHOSPHO1 block: 7.5; ALR H2O2 inh: 99.1*; rCAG RNA binder: 1.0; aDG glyco up: -0.1; A3G deaminase: 0.3

How did COC(=O)C1CN(Cc2ccc(OC)cc2)CCS(=O)(=O)N1Cc1ccc(C)cc1 (centres undefined) do in these assays?
rCAG RNA binder: 3.4

How did CC1(C)CC(=O)C(C=Nc2ccc(O)cc2)=C(O)C1 do in these assays?
APOBEC3A inh: -2.0; PHOSPHO1 block: 2.3; ALR H2O2 inh: 99.1*; rCAG RNA binder: -1.7; aDG glyco up: 0.1; A3G deaminase: -2.6

What do the screens show for `Cc1cc(C(F)(F)F)n(-c2nc(C(=O)NNS(=O)(=O)c3ccccc3)cs2)n1`?
APOBEC3A inh: 0.5; PHOSPHO1 block: 13.9; ALR H2O2 inh: -9.3; rCAG RNA binder: 21.8; aDG glyco up: 0.1; A3G deaminase: 0.2

How did CC1CCCC(C)N1c1nnc(NC(=O)Cn2c(=O)oc3ccccc32)s1 (centres undefined) do in these assays?
APOBEC3A inh: 0.4; PHOSPHO1 block: 62.4*; ALR H2O2 inh: -1.5; rCAG RNA binder: 7.8; aDG glyco up: -0.1; A3G deaminase: -6.4

What do the screens show for `O=C(NCc1ccc(F)cc1)C(c1ccncc1)N(C(=O)c1csnn1)C1CC1` (centres undefined)?
APOBEC3A inh: -2.9; PHOSPHO1 block: 37.9; rCAG RNA binder: -1.3; aDG glyco up: -0.4; A3G deaminase: -4.3

How did COc1ccc(CN2CCC(CNC(=O)NC3CCC(C)CC3)CC2)cc1 (centres undefined) do in these assays?
rCAG RNA binder: 2.1

How did O=C(O)CSc1c2ccccc2cc2ccccc12 do in these assays?
APOBEC3A inh: -1.9; PHOSPHO1 block: 24.7; ALR H2O2 inh: 98.9*; rCAG RNA binder: 8.8; aDG glyco up: -0.1; A3G deaminase: -0.4

What do the screens show for `Cn1c(SCC(=O)Nc2ccc3nc(SCC(=O)N4CCCC4)sc3c2)nnc1-c1ccc(N)cc1`?
PHOSPHO1 block: 67.3*; aDG glyco up: -0.1

What do the screens show for `Cc1ccc(NC(=O)Cn2c(=S)[nH]c3ccccc32)cc1`?
APOBEC3A inh: -4.3; PHOSPHO1 block: 62.2*; ALR H2O2 inh: -6.3; rCAG RNA binder: 6.9; aDG glyco up: -0.1; A3G deaminase: 11.5

What do the screens show for `Cc1cccc(N=Nc2c(N)n[nH]c2-c2ccc(Cl)cc2)c1`?
APOBEC3A inh: 0.8; PHOSPHO1 block: -0.1; ALR H2O2 inh: 10.4; rCAG RNA binder: 40.5*; aDG glyco up: -0.5; A3G deaminase: -4.2

Screens: PubChem, several laboratories
